{
  "source": "the supplement of paper PMC8728848",
  "binders": {"B1": {"name": "XCL (Xerocomus chrysenteron) (protein)", "chain": "MSYSITLRVYQTNRDRGYFSIVEKTVWHFANGGTWSEANGAHTLTQGGSGTSGVLRFLSTKGERITVAVGVHNYKRWCDVVTGLKPDETALVINPQYYNNGGRDYVREKQLAEYSVTSAIGTKVEVVYTVAEGNNLEANVIFS"}},
  "test_in_all_cases": "glycan array binding signal (z-score within array); higher = stronger binding",
  "conditions_in_all_cases": "glycan notation: IUPAC condensed, linker removed",
  "key": {"[1]": {"biological_target": "Fuc(a1-2)Gal(b1-4)GlcNAc(b1-3)[Fuc(a1-2)Gal(b1-4)GlcNAc(b1-6)]GalNAc", "outline": "(§1)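 Columns mapping to the same glycan were averaged after glycan names were converted to IUPAC-condensed notation. The data come from 3228 arrays in the Consortium for Functional Glycomics database, limited to those with an available protein sequence. Binding is reported as a within-array Z-score averaged across arrays of one protein sequence and across linkers.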"}, "[2]": {"biological_target": "Fuc(a1-2)[Gal(a1-3)]Gal(b1-3)GalNAc", "outline": "as §1"}, "[3]": {"biological_target": "Fuc(a1-2)[Gal(a1-3)]Gal(b1-3)GlcNAc(b1-3)GalNAc", "outline": "as §1"}, "[4]": {"biological_target": "Fuc(a1-2)[GalNAc(a1-3)]Gal", "outline": "as §1"}, "[5]": {"biological_target": "Fuc(a1-2)[GalNAc(a1-3)]Gal(b1-3)GlcNAc(b1-3)GalNAc", "outline": "as §1"}, "[6]": {"biological_target": "Fuc(a1-3)[Gal(b1-4)]GlcNAc(b1-2)Man(a1-3)[Fuc(a1-3)[Gal(b1-4)]GlcNAc(b1-2)Man(a1-6)]Man(b1-4)GlcNAc(b1-4)GlcNAc", "outline": "as §1"}, "[7]": {"biological_target": "Fuc(a1-3)[Gal(b1-4)]GlcNAc(b1-3)Gal(b1-3)[Fuc(a1-4)]GlcNAc", "outline": "as §1"}, "Gal(a1-3)GalNAc": {"biological_target": "Gal(a1-3)GalNAc", "outline": "as §1"}, "[8]": {"biological_target": "Gal(b1-3)GalNAc(a1-3)[Fuc(a1-2)]Gal(b1-4)GlcNAc", "outline": "as §1"}, "[9]": {"biological_target": "Gal(b1-4)GlcNAc(b1-2)Man(a1-3)[Man(a1-6)]Man(b1-4)GlcNAc(b1-4)GlcNAc", "outline": "as §1"}, "[10]": {"biological_target": "Gal(b1-4)GlcNAc(b1-3)[Gal(b1-4)GlcNAc(b1-6)]GalNAc", "outline": "as §1"}, "Gal3S(b1-3)GalNAc": {"biological_target": "Gal3S(b1-3)GalNAc", "outline": "as §1"}, "[11]": {"biological_target": "Gal3S(b1-3)[Fuc(a1-4)]GlcNAc", "outline": "as §1"}, "Gal6S(b1-3)GlcNAc6S": {"biological_target": "Gal6S(b1-3)GlcNAc6S", "outline": "as §1"}, "Glc(b1-4)Glc": {"biological_target": "Glc(b1-4)Glc", "outline": "as §1"}, "[12]": {"biological_target": "GlcNAc(a1-4)Gal(b1-4)GlcNAc", "outline": "as §1"}, "[13]": {"biological_target": "GlcNAc(a1-4)Gal(b1-4)GlcNAc(b1-3)Gal(b1-4)GlcNAc(b1-3)Gal(b1-4)GlcNAc", "outline": "as §1"}, "[14]": {"biological_target": "GlcNAc(b1-2)Gal(b1-3)GalNAc", "outline": "as §1"}, "[15]": {"biological_target": "GlcNAc(b1-2)Man(a1-3)[GlcNAc(b1-2)Man(a1-6)]Man(b1-4)GlcNAc(b1-4)GlcNAc", "outline": "as §1"}, "[16]": {"biological_target": "GlcNAc(b1-2)Man(a1-3)[GlcNAc(b1-4)][GlcNAc(b1-2)Man(a1-6)]Man(b1-4)GlcNAc(b1-4)GlcNAc", "outline": "as §1"}, "[17]": {"biological_target": "GlcNAc(b1-2)[GlcNAc(b1-4)]Man(a1-3)[GlcNAc(b1-4)][GlcNAc(b1-2)Man(a1-6)]Man(b1-4)GlcNAc(b1-4)GlcNAc", "outline": "as §1"}, "[18]": {"biological_target": "GlcNAc(b1-2)[GlcNAc(b1-6)]Man(a1-6)[GlcNAc(b1-2)Man(a1-3)][GlcNAc(b1-4)]Man(b1-4)GlcNAc(b1-4)GlcNAc", "outline": "as §1"}, "GlcNAc(b1-3)Gal": {"biological_target": "GlcNAc(b1-3)Gal", "outline": "as §1"}, "[19]": {"biological_target": "GlcNAc(b1-3)Gal(b1-3)GalNAc", "outline": "as §1"}, "[20]": {"biological_target": "GlcNAc(b1-3)[GlcNAc(b1-4)][GlcNAc(b1-6)]GlcNAc", "outline": "as §1"}, "[21]": {"biological_target": "GlcNAc(b1-3)[GlcNAc(b1-6)]GalNAc", "outline": "as §1"}, "[22]": {"biological_target": "GlcNAc(b1-4)Gal(b1-4)GlcNAc", "outline": "as §1"}, "Kdn(a2-3)Gal(b1-4)Glc": {"biological_target": "Kdn(a2-3)Gal(b1-4)Glc", "outline": "as §1"}, "[23]": {"biological_target": "Neu5Ac(a2-3)Gal(b1-3)GalNAc6S", "outline": "as §1"}, "[24]": {"biological_target": "Neu5Ac(a2-3)Gal(b1-4)GlcNAc(b1-2)Man(a1-3)[Neu5Ac(a2-6)Gal(b1-4)GlcNAc(b1-2)Man(a1-6)]Man(b1-4)GlcNAc(b1-4)GlcNAc", "outline": "as §1"}},
  "note": "The entries come from a sample that favours the strongest signals as a whole.",
  "data": [
    {"binder": "B1", "values": [
      {"measurement": "glycan array binding signal (z-score)", "setting": "[1]", "result": -0.27},
      {"measurement": "glycan array binding signal (z-score)", "setting": "[2]", "result": -0.324},
      {"measurement": "glycan array binding signal (z-score)", "setting": "[3]", "result": -0.303},
      {"measurement": "glycan array binding signal (z-score)", "setting": "[4]", "result": -0.237},
      {"measurement": "glycan array binding signal (z-score)", "setting": "[5]", "result": -0.249},
      {"measurement": "glycan array binding signal (z-score)", "setting": "[6]", "result": -0.324},
      {"measurement": "glycan array binding signal (z-score)", "setting": "[7]", "result": -0.31},
      {"measurement": "glycan array binding signal (z-score)", "setting": "Gal(a1-3)GalNAc", "result": -0.207},
      {"measurement": "glycan array binding signal (z-score)", "setting": "[8]", "result": 3.43},
      {"measurement": "glycan array binding signal (z-score)", "setting": "[9]", "result": -0.272},
      {"measurement": "glycan array binding signal (z-score)", "setting": "[10]", "result": -0.282},
      {"measurement": "glycan array binding signal (z-score)", "setting": "Gal3S(b1-3)GalNAc", "result": 3.44},
      {"measurement": "glycan array binding signal (z-score)", "setting": "[11]", "result": -0.322},
      {"measurement": "glycan array binding signal (z-score)", "setting": "Gal6S(b1-3)GlcNAc6S", "result": -0.321},
      {"measurement": "glycan array binding signal (z-score)", "setting": "Glc(b1-4)Glc", "result": -0.304},
      {"measurement": "glycan array binding signal (z-score)", "setting": "[12]", "result": 2.15},
      {"measurement": "glycan array binding signal (z-score)", "setting": "[13]", "result": 5.84},
      {"measurement": "glycan array binding signal (z-score)", "setting": "[14]", "result": -0.139},
      {"measurement": "glycan array binding signal (z-score)", "setting": "[15]", "result": 4.71},
      {"measurement": "glycan array binding signal (z-score)", "setting": "[16]", "result": 5.38},
      {"measurement": "glycan array binding signal (z-score)", "setting": "[17]", "result": 4.92},
      {"measurement": "glycan array binding signal (z-score)", "setting": "[18]", "result": 3.42},
      {"measurement": "glycan array binding signal (z-score)", "setting": "GlcNAc(b1-3)Gal", "result": 0.225},
      {"measurement": "glycan array binding signal (z-score)", "setting": "[19]", "result": 3.71},
      {"measurement": "glycan array binding signal (z-score)", "setting": "[20]", "result": 0.592},
      {"measurement": "glycan array binding signal (z-score)", "setting": "[21]", "result": 0.896},
      {"measurement": "glycan array binding signal (z-score)", "setting": "[22]", "result": -0.303},
      {"measurement": "glycan array binding signal (z-score)", "setting": "Kdn(a2-3)Gal(b1-4)Glc", "result": -0.294},
      {"measurement": "glycan array binding signal (z-score)", "setting": "[23]", "result": 3.87},
      {"measurement": "glycan array binding signal (z-score)", "setting": "[24]", "result": -0.32}
    ]}
  ]
}
